High-throughput results as filed in PubChem.
The list is not random: actives were taken first. Their share in the collection is about 4.5%.
SKKanGAS inh: SKKanGAS growth inhibition; S. pyogenes SKKanGAS, kanamycin growth, BacTiter-Glo, 6 h; inhibition, % at 7.5 µM; actives 1.3% (n = 300,000);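 active = mean replicate score, as percent of positive control median, at least 50; inconclusive = mean below 50 but one replicate at or above 50; inactive = mean and every replicate below 50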;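 note: strain carries kanamycin resistance gene driven by streptokinase promoter and grows in 40 µg/ml kanamycin; loss of luminescence reflects streptokinase promoter inhibition or plain growth inhibition; 0% = median of DMSO wells and 100% = positive control at its reference dose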
NLRP3 yeast inh: inhibitors of NALP3 inflammasome in yeast | AID 2825 | Yeast reconstituted NLRP3/ASC/caspase-1, beta-gal luminescence, 24 h | inhibition, % at 10 µM | actives 0.39% (n = 330,000);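 active = inhibition of 50% or more; inactive = inhibition below 50%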;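 note: plate controls were induced DMSO wells for no effect and uninduced yeast grown without galactose for full effect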
tim23-1 inh: growth inhibitors of tim23-1 mutant yeast; actives 1.3% (n = 330,000); inhibition, % at 20 µM; AID 463212; S. cerevisiae tim23-1 growth, BacTiter-Glo luminescence, 24 h;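 active = growth inhibition of the mutant yeast at or above 50%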;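 note: temperature-sensitive mutant grown at 25 °C; plate controls were DMSO-treated mutant yeast for no effect and medium wells lacking yeast for full effect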
tim10-1 inh: inhibits growth of tim10-1 mutant yeast. S. cerevisiae tim10-1 ts strain growth, BacTiter-Glo, 24 h. inhibition, % at 20 µM. actives 2.2% (n = 330,000). AID 463190;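 active = inhibition of at least 40%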;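 note: mutant grown at 25 °C; 0% = DMSO wells with yeast and 100% = wells holding no yeast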
PfHsp90 yeast 2: inhibits growth of yeast expressing Plasmodium falciparum Hsp90 | S. cerevisiae expressing PfHsp90, BacTiter-Glo ATP, 48 h; yeast lacking PDR1 and PDR3 efflux regulators | inhibition, % at 9.4 µM | actives 0.32% (n = 310,000);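 active = every replicate shows inhibition above about 80%, whatever the replicate mean, limit read from the data; inconclusive = mean inhibition reaches the set limit but some replicate falls short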;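 note: 0% = DMSO neutral controls and 100% = 20 µM radicicol positive controls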
TIM10 inh: TIM10 yeast growth inhibition; S. cerevisiae TIM10 strain growth, BacTiter-Glo luminescence, 24 h; inhibition, % at 10 µM; actives 1.4% (n = 330,000); AID 463195;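 active = inhibition of 40% or more at the single tested concentration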;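 note: wild-type TIM10 isogenic control strain grown at permissive 25 °C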
tim10-1 confirm: confirmation of tim10-1 mutant yeast growth inhibitors. shares compounds with tim10-1 inh. S. cerevisiae tim10-1 ts strain growth, BacTiter-Glo, 24 h. inhibition, % at 20 µM. actives 56% (n = 7,400). AID 463213;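 active = inhibition of yeast growth at or above a set limit in either of two repeat tests at 20 µM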;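 note: tim10-1 mutant grown at permissive 25 °C to find synthetic lethal compounds; 0% = DMSO yeast wells and 100% = medium wells without yeast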
TIM10 conf: TIM10 yeast growth inhibition, confirmed; shares compounds with TIM10 inh; S. cerevisiae tim10 strain growth, BacTiter-Glo luminescence, 24 h; inhibition, % at 10 µM; actives 63% (n = 4,600); AID 463215;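 active = inhibition of yeast growth at or above a set limit in either of two replicates at 10 µM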;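 note: this counterscreen used the strain with wild-type TIM10; 0% = yeast with DMSO and 100% = medium wells lacking yeast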
* marks the source's active call; other numbers are inactive results; u = inconclusive; x = no result given.

SMILES	SKKanGAS inh	NLRP3 yeast inh	tim23-1 inh	tim10-1 inh	PfHsp90 yeast 2	TIM10 inh	tim10-1 confirm	TIM10 conf
Nc1ccc(N=Nc2ccc(N)cc2)cc1	-5	35	0	2	18	1	x	x
CCOc1ccc2nc(N3CCOCC3)nc(C)c2c1	-7	27	30	15	-5	10	x	x
CCCOc1ccc(C(=O)N(Cc2cccs2)C2CCS(=O)(=O)C2)cc1 (centres undefined)	-14	12	-2	14	-3	0	x	x
C=CCOc1ccc(/C=C2\SC(=S)N(NS(=O)(=O)c3ccc(C)cc3)C2=O)cc1	25	24	34	25	2	34	x	x
Cc1cc(NCCOCCO)n2ncc(-c3ccc(Cl)cc3)c2n1	-6	4	36	57*	-12	42*	44*	50*
CC(C)c1nc2oc3c(NCC4CCCO4)ncnc3c2c2c1CCC2 (centres undefined)	-8	-6	31	46*	x	45*	27	13
COc1ccc(Nc2nc(-c3ccc4c(c3)NC(=O)CO4)cs2)cc1	16	12	40	40	-20	46*	31*	46*
CCOC(=O)N1CCN(S(=O)(=O)c2ccc3c(c2)CCN3C(=O)C2CCC2)CC1	-4	10	-46	56*	13	47*	53*	-20
CCc1nnc(NC(=O)c2ccc(S(=O)(=O)N(CC(C)C)CC(C)C)cc2)o1	x	15	-18	21	0	35	x	x
CC(C)(C)NC(=O)c1ccc2c(c1)C1C3CCC(C3)C1C(c1ccccc1)N2 (centres undefined)	5	7	44	44*	6	42*	34*	-9
O=C1C2C(c3ccccc3)=NN(c3ccccc3)C2C(=O)N1c1ccccc1 (centres undefined)	107*	4	48	59*	2	59*	49*	-19
Cc1nc2ccccc2c(=O)n1NC(=O)c1ccco1	x	14	10	0	5	0	x	x
Cc1ccc(C(=O)NCC2(c3ccccc3)CCCC2)cc1	8	29	18	14	8	16	x	x
COc1ccccc1CNC(=O)c1cccc(S(=O)(=O)N2CCCC2)c1	x	0	9	12	10	-1	x	x
Cc1ccc(NC(=S)NCc2ccc3[nH]c4c(c3c2)CCCC4)cc1	7	27	48	47*	-38	46*	29*	30
O=C(Nc1ccc2c(c1)OCO2)C1CCCN(c2nc3ccccc3s2)C1 (centres undefined)	6	6	45	48*	4	45*	36*	38*
O=[N+]([O-])c1ccccc1C1Nc2cccc3cccc(c23)N1	16	24	49	85*	-9	57*	76*	69*
CC(=O)Nc1ccc(Br)c2ccccc12	2	6	6	6	-12	10	x	x
COc1cc(/C=C2/C(C)=C(C#N)c3nc(N)c(C#N)c(C)c32)ccc1OCC(=O)O	2	16	43	41*	-9	42*	23	32*
Cc1ccc(C(=O)Oc2cccc(NC(=O)c3ccccc3)c2)cc1C	-15	34	31	17	4	11	x	x
O=[N+]([O-])c1ccc(C2=NN(CCO)C(=Nc3ccc(OC(F)(F)F)cc3)SC2)cc1	28	23	48	45*	-7	45*	15	32*
CC(C)CCNC(=O)COC(=O)/C=C/c1ccc2ccccc2n1	-9	9	48	49*	-18	45*	42*	41*
CC1CCc2c(sc(NC(=O)/C=C/c3cccs3)c2C(=O)O)C1 (centres undefined)	19	41	41	-24	9	1	x	x
CN(C)CCCN(C(=O)c1ccc2ccccc2c1)c1nc2cc3c(cc2s1)OCO3	2	46	21	50*	4	46*	43*	35*
Cc1cc(NC(=O)C2CC2)ncc1NC(=O)C12CC3CC(CC(C3)C1)C2	4	16	48	54*	30	48*	40*	-21
SMILES	SKKanGAS inh	NLRP3 yeast inh	tim23-1 inh	tim10-1 inh	PfHsp90 yeast 2	TIM10 inh	tim10-1 confirm	TIM10 conf
Cc1cc(C(=O)CCl)c(C)n1-c1cccc(S(=O)(=O)N2CCOCC2)c1	8	-44	38	48*	x	46*	30*	46*
NNc1nc2c(-c3ccc(F)cc3)nnn2c2ccccc12	9	9	26	46*	-16	74*	56*	73*
O=C(NNC(=S)NC(=O)c1ccccc1[N+](=O)[O-])c1ccccc1	0	29	14	9	-24	17	x	x
Cc1cccc(C(=O)NC(=S)Nc2ccc(Cc3ccncc3)cc2)c1	26	7	30	48*	10	46*	31*	34*
Oc1cccnc1SCc1ccccc1	13	5	9	-23	2	-3	x	x
COc1cc(S(=O)(=O)Nc2ccc3c(c2)C(=O)N(C)C3=O)ccc1NC(C)=O	x	-15	2	4	9	-7	x	x
CCOC(=O)C1=C(COC(=O)COc2ccc(OCC)cc2)NC(=O)NC1C (centres undefined)	-6	7	-11	3	x	-9	x	x
Cc1cc(N2CCC(C(=O)Nc3ccc(F)cc3)CC2)nc(-c2ccccc2)n1	5	46	11	49*	-11	43*	30	-9
Cc1ccc(S(=O)(=O)NCC(c2ccc3c(c2)OCO3)N2CCOCC2)cc1 (centres undefined)	-5	15	18	12	0	-3	x	x
O=C(Nc1cccc2ccccc12)c1nn(C23CC4CC(CC(C4)C2)C3)cc1[N+](=O)[O-]	11	12	48	40*	5	41*	32*	14
O=C(CC12CC3CC(CC(C3)C1)C2)NCC(=O)OCc1cc(=O)oc2ccc3ccccc3c12	36	16	9	41*	-39	44*	26	26
Cc1nc([N+](=O)[O-])c(Br)n1CC(=O)c1ccc2ccccc2c1	-2	24	35	59*	x	54*	67*	55*
Cc1onc(-c2ccccc2)c1C(=O)NCc1ccc2c(c1)OCO2	-9	10	-11	8	x	6	x	x
CCC(C)NC(=O)CSc1n[nH]c(-c2cc(Cl)ccc2OC)n1 (centres undefined)	-4	4	10	18	-18	16	x	x
COc1ccc(OC)c(S(=O)(=O)N2CCN(C(=O)NC3CCCCC3)CC2)c1	x	14	15	4	19	14	x	x
Cc1[nH]n(-c2ccccc2)c(=O)c1N=Nc1ccccc1C(=O)O	21	11	10	9	9	-5	x	x
COc1ccccc1/C=C/C(=O)c1ccc(NC(C)=O)cc1	-10	2	33	43*	3	44*	24	-3
